This assay can be described thus: basal RPMI8226 mitochondrial membrane potential changes, profiling panel, cell-based, JC-1 fluorescence, 24 h, 100 nL compound (AID 1169). Note: test concentration not given here. Particulars: RPMI8226 myeloma, JC-1 mitochondrial potential fluorescence, higher = more signal.
In turn, `O=C1C2C=CC(C(O)Cc3ccccc3)N(n3cnnc3)C2C(=O)N1Cc1ccccc1` (stereo unspecified) displayed a z-score of 0.395.
In turn, `Cc1ccc(S[C@]2(C(=O)NCCCN(C)C)CC(=O)N(Cc3ccccc3C(F)(F)F)[C@@H]2c2ccc(CO)cc2)cc1` showed a z-score of 0.139.
As to `COc1cc(C(O)C2C=CC3C(=O)NC(=O)C3N2Nc2ccccn2)cc(OC)c1OC` (stereo unspecified), the z-score is -0.0982.
As for `C=CCNC(=O)[C@H]1[C@@H]2C(=O)O[C@@H](c3ccccc3)[C@@H](c3ccccc3)N2[C@@H](c2ccccc2OCCO)[C@]12C(=O)Nc1ccc(C#CCC(C(=O)OC)C(=O)OC)cc12`, the z-score is -1.32.
Turning to `COCCOC(=O)N1C(=O)[C@@]2(c3cc(C#CCNC(N)=O)ccc31)[C@H](C(=O)N1CCN(c3ncccn3)CC1)[C@H]1C(=O)O[C@H](c3ccccc3)[C@H](c3ccccc3)N1[C@@H]2c1ccc(OCCO)cc1`, the z-score is -0.863.
As to `CCOC(=O)C[C@H]1[C@H](OC(=O)c2ccc(C(=O)c3ccccc3)cc2)[C@@H](NC(=O)c2ccc3ccccc3c2)c2cc(OCCCO)ccc2N1C(=O)Cc1ccc(OC)cc1`, the z-score was -0.716.
With `C[C@H]1NC(=O)[C@@]23C(=O)N[C@@H](Cc4ccccc4)C2[C@H](C)[C@@]2(C)O[C@H]2C3/C=C/C/C=C\CNC(=O)[C@@H]2CCCN2C1=O` (stereo partly specified), the z-score is 0.263.
On to `C=C(CCCC)/C(=C/C[C@@H](OC(=O)c1ccncc1)c1ccc(OCCO)cc1)c1cc(C(=O)OC)ccc1OC`, for which the z-score was -0.728.
For `CN1C(=O)C2C=CC(C(O)c3ccc([N+](=O)[O-])cc3)N(N3CCCCC3)C2C1=O` (stereo unspecified) the value was 0.0849; for `CC(C)C(=C=CC[C@H](O)c1ccc(OCCO)cc1)CCO`, -0.881; for `C[C@H]1C2[C@H](Cc3ccccc3)NC(=O)[C@]23C(=O)N[C@H](Cc2ccccc2)C(=O)N2CCC[C@H]2C(=O)NC/C=C\C/C=C/C3[C@@H]2O[C@]12C` (stereo partly specified), -0.243.
In turn, `CN(C)CCCCCCNC(=O)[C@H]1C[C@H]2C(=O)N[C@@H](CCCCN)C(=O)N2[C@H]1c1cccc(OCCO)c1` yielded a z-score of -0.636.
The molecule `C=CCC(OC(C)=O)[C@@H]1[C@@H](N(Cc2cc3ccccc3o2)C(=O)c2cccc3ccccc23)c2cc(OCCCO)ccc2N1C(=O)c1ccc(-c2ccccc2)cc1` (stereo partly specified) returned a z-score of -0.448.
In turn, `COC(=O)[C@@]1(Cc2ccc(OC)cc2)[C@H]2c3cc(C(=O)N4CCCC4)n(Cc4ccc(O)c(OC)c4)c3C[C@H]2CN1C(=O)c1ccccc1` gave a z-score of -0.221.
`COC(=O)[C@@]1(Cc2ccc(OC)cc2)[C@H]2c3cc(C(=O)N4CCCC4)n(Cc4ccc(C)c(F)c4F)c3C[C@H]2CN1C(=O)c1ccccc1` showed a z-score of -0.735.
Consider `C=CCOC(=O)[C@H]1[C@@H]2C(=O)O[C@@H](c3ccccc3)[C@@H](c3ccccc3)N2[C@@H](c2ccc(OCCOC(=O)[C@@H]3C[C@@H]4C(=O)N[C@@H](CCCCNC(C)=O)C(=O)N4[C@@H]3c3ccc(O)cc3)cc2)[C@]12C(=O)Nc1ccccc12`, for which the z-score is -0.611.
Turning to `COC(=O)[C@@]1(Cc2ccc(OC)cc2)[C@H]2c3cc(C(=O)N(C)C)n(Cc4ccc(S(C)(=O)=O)cc4)c3C[C@H]2CN1C(=O)c1ccccc1`, the z-score was 0.484.
`CC(C)=CCN[C@H](CO)c1ccccc1`: the z-score is -0.0908.
As for `COC(=O)[C@@]1(Cc2ccc(F)cc2)[C@H]2c3cc(C(=O)N4CCCC4)n(Cc4ccc(S(C)(=O)=O)cc4)c3C[C@H]2CN1C(=O)c1ccccc1`, the z-score was found to be 0.611.
`COc1ccc(C#Cc2ccc3c(c2)[C@]2(C(=O)N3)[C@H](C(=O)Nc3nc4ccccc4s3)[C@H]3C(=O)O[C@H](c4ccccc4)[C@H](c4ccccc4)N3[C@@H]2c2ccc(O)cc2)cc1` gave a z-score of -1.02.
Turning to `[N-]=[N+]=Nc1ccccc1[C@H]1OC(c2ccc(OCCCO)cc2)=N[C@@]1(CCS(=O)(=O)c1ccccc1)C(N)=O`, the z-score is -1.07.
In turn, `CC(C)c1ccc(NN2C(C(O)c3ccc(B(O)O)cc3)C=CC3C(=O)N(c4ccccc4)C(=O)C32)cc1` (stereo unspecified) returned a z-score of -0.894.
For the molecule `COC(=O)[C@@]1(Cc2ccc(F)cc2)[C@H]2c3cc(C(=O)N(C)C)n(Cc4ccccc4)c3C[C@H]2CN1C(=O)c1ccccc1`, the z-score was -0.28.
For `[N-]=[N+]=Nc1ccccc1[C@@H]1OC(c2ccc(OCCCO)cc2)=N[C@]1(Cc1ccccc1)C(=O)N1CCOCC1` the value was -1.21.
The molecule `CN(C)C(=O)[C@]1(Cc2ccccc2N=[N+]=[N-])N=C(c2ccc(OCCCO)cc2)O[C@@H]1c1ccccc1N=[N+]=[N-]` returned a z-score of -0.946.
The figure for `CC(C)NC(=O)[C@@]1(c2ccc([N+](=O)[O-])cc2)CC(=O)N(C2CCCCC2)[C@@H]1c1ccc(CO)cc1I` is -0.169.
For `COCCOC(=O)N1C(=O)[C@@]2(c3cc(C#Cc4ccc(OC)cc4)ccc31)[C@H](c1ccc(OCCO)cc1)N1[C@H](c3ccccc3)[C@H](c3ccccc3)OC(=O)[C@H]1[C@@H]2C(=O)N1CCN(c2ncccn2)CC1`, the z-score was -0.351.
For `CCC[C@@H]1C[C@@]1(CCC)[C@@H](NC(=O)c1ccccc1)c1cccc(Cl)c1` the value was 0.466; for `[N-]=[N+]=Nc1ccccc1[C@H]1OC(c2ccc(OCCCO)cc2)=N[C@@]1(CCS(=O)(=O)c1ccccc1)C(=O)NCC(O)CO` (stereo partly specified), 0.311.
`O=C1N[C@@H](Cc2ccccc2)C(=O)N2[C@@H]1C[C@@H](C(=O)O)[C@H]2c1cccc(OCCO)c1`: the z-score is 0.448.
Consider `COc1ccc([Si](C)(C)[C@@H]2[C@@H](CC(=O)N3CCC[C@H]3CO)O[C@]3(C(=O)N(c4ccccc4)c4ccccc43)[C@H]2C)cc1`, for which the z-score was -0.277.
In the case of `CC(C)N1C(=O)C[C@@](C(=O)NCC(F)(F)F)(c2ccc([N+](=O)[O-])cc2)[C@H]1c1ccc(CO)cc1`, the z-score was -0.564.
Take `CN1C(=O)C2C=CC(C(O)C#Cc3ccccc3)N(N3CCCCC3)C2C1=O` (stereo unspecified): the z-score came out at 0.382.
As to `C=C(C)[C@@H]1CC=C(C(O)C2C=CC3C(=O)N(C)C(=O)C3N2Nc2ccccc2)CC1` (stereo partly specified), the z-score is -0.334.
In turn, `C=CCOC(=O)[C@@H]1[C@H]2C(=O)O[C@H](c3ccccc3)[C@H](c3ccccc3)N2[C@H](c2ccc(OCCOC(=O)[C@@H]3C[C@@H]4C(=O)NCC(=O)N4[C@@H]3c3ccc(O)cc3)cc2)[C@@]12C(=O)Nc1ccc(I)cc12` yielded a z-score of -0.972.
As to `COC(=O)[C@@]1(Cc2ccc(OC)cc2)[C@H]2c3cc(C(=O)N(C)C)n(CCc4ccccn4)c3C[C@H]2CN1C(=O)c1ccccc1`, the z-score was -0.772.

The record behind these values is PubChem BioAssay.
